Bioassay records from PubChem.
Hits are enriched below; roughly 3.1% of the tested compounds scored in any of these assays.
GDH-TPI counter-1 – GDH-TPI coupled enzyme inhibition counter-screen; GDH-TPI coupled enzyme counterscreen, NADH absorbance; AID 588335; 1.2% of 360,000 active; inhibition, % at 4.8 µM; in the data active means inhibition above about 30%;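 further: 0% = DMSO wells and 100% = wells lacking the enzyme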
FadD28 FP inh – M. tuberculosis FadD28 bisubstrate binding inhibition; FadD28 bisubstrate probe binding, fluorescence polarization; inhibition, % at 12.5 µM; 0.22% of 360,000 active; in the data active means inhibition above about 8.5%, passing the limit was not always enough
Mtb FBA inh – Mtb fructose-bisphosphate aldolase inhibition; P9WQA3; purified M. tuberculosis FBA, fluorescence read-out; inhibition, % at 1 µM; 2.3% of 360,000 active; AID 588726;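 further: 0% = vehicle and 100% = reference inhibitor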
Target sequence (P9WQA3 whole entry, looked up): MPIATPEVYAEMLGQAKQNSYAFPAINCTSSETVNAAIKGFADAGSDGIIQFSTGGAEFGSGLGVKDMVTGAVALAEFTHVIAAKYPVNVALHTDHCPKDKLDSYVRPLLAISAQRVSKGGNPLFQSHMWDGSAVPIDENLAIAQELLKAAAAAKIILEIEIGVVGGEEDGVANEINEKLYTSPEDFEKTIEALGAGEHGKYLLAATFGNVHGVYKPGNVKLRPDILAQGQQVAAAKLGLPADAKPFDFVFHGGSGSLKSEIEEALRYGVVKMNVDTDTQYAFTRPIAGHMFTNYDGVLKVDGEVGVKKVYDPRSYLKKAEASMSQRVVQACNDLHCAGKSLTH
3CLpro inhibitor – SARS-CoV 3CLpro protease inhibition | P0C6X7 | AID 1706 | 0.14% of 290,000 active | recombinant SARS-CoV 3CLpro, quenched FRET peptide cleavage | inhibition, % at 6 µM; in the data active means inhibition above about 12%
BioA inh – blocks M. tuberculosis BioA enzyme activity; AID 602481; 0.096% of 360,000 active; purified M. tuberculosis BioA enzyme, plate reader; inhibition, % at 9.99 µM; in the data active means inhibition above about 40%
Mtb FBA confirm – confirmation of M. tuberculosis fructose-bisphosphate aldolase inhibitors; shares compounds with Mtb FBA inh; purified M. tuberculosis FBA, fluorescence read-out; inhibition, % at 1 µM; 78% of 5,600 active; AID 651616;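 further: 0% = vehicle wells and 100% = reference inhibitor wells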
GDH-TPI counter-2 – GDH-TPI inhibition counter-screen for FBA inhibitors. shares compounds with Mtb FBA inh. GDH-TPI coupled enzyme counterscreen, fluorescence. inhibition, % at 1 µM. 81% of 5,600 active. AID 652141; in the data active means inhibition above about 10%
* hit, by the source's call; . = not tested or not shown; + = active, no number. Unless noted, no stated cut-off is given here; in the data, active means inhibition above about 27%; inactive means the rest.

SMILES	GDH-TPI counter-1	FadD28 FP inh	Mtb FBA inh	3CLpro inhibitor	BioA inh	Mtb FBA confirm	GDH-TPI counter-2
O=C(NCC[C@@H]1CC[C@@H](NS(=O)(=O)c2ccccc2)[C@H](CO)O1)c1cc(Cl)cc(Cl)c1	.	.	.	.	3	.	.
CCCC#Cc1cnc2c(c1)C(=O)N([C@H](C)CO)C[C@@H](C)[C@@H](CN(C)C(=O)c1ccccc1)O2	.	.	.	.	2	.	.
COc1cc(OC)cc(-c2nnc(Nc3nc4c(F)cccc4s3)o2)c1	27	0	30*	7	.	84*	76*
Cc1ccccc1CC1S/C(=N/N=C/c2ccco2)NC1=O (configuration not stated)	.	.	.	3	.	.	.
CCc1cc2c(-c3ccccc3)cc(=O)oc2c(CN2CCOCC2)c1O	25	-1	3	-2	0	.	.
Oc1ccc(C2C=C(c3ccc(F)cc3)Nc3ncnn32)cc1 (configuration not stated)	14	-2	3	2	.	.	.
C[C@@H]1CN([C@@H](C)CO)C(=O)c2cc(NS(=O)(=O)c3ccc(Cl)cc3)ccc2O[C@@H]1CN(C)S(C)(=O)=O	.	.	.	.	0	.	.
N#Cc1c(N)oc(-c2ccco2)c1-c1ccco1	12	5	33*	-1	0	42*	26*
COc1cc2c(OC)cccc2cc1C(=O)O	11	0	65*	4	-1	+	+
Cc1cc(C)c(-c2cc(C(F)(F)F)no2)c(=O)[nH]1	22	1	30*	-2	.	+	147*
Cc1noc(NS(=O)(=O)c2ccc(NC(=O)/C=C/c3ccccc3)cc2)c1C	8	0	-1	.	2	.	.
CCc1cccc(NC(=O)O[C@H]2[C@H](OC(=O)Nc3ccc4c(c3)OCO4)[C@@H](OC(=O)Nc3ccc4c(c3)OCO4)[C@@H](OC)O[C@@H]2CO)c1	.	.	.	.	-3	.	.
Fc1ccc(-c2cnc(-c3cccs3)o2)cc1	12	1	61*	5	1	81*	71*
CN1C(=O)c2cc(NC(=O)c3ccccc3F)ccc2OC[C@@H]2O[C@H](CC(=O)NCc3ccc4c(c3)OCO4)CC[C@H]21	.	.	.	.	-1	.	.
CC(C)CC#Cc1ccc2c(c1)O[C@@H](CN(C)C(=O)c1cccc(F)c1)[C@H](C)CN([C@@H](C)CO)S2(=O)=O	.	.	.	.	0	.	.
CC1=CC2=NC(=O)CC(C)(C(=O)N(CC(=O)NC3CCCC3)c3ccccc3C)N2C=C1 (configuration not stated)	10	0	62*	4	7	+	+
CCC(C)Sc1cccc(-c2nc3ccc(C)cn3c2NCc2ccccc2)c1 (configuration not stated)	15	0	39*	.	-1	1	1
Cc1cc(C)n2cc(CSc3nnnn3C)nc2n1	6	0	28*	-3	35	+	187*
Cc1ccc(C)c(Oc2coc3cc(O)ccc3c2=O)c1	20	-1	38*	-1	0	128*	104*
Cc1oc2c(c(C)cc3oc(=O)c(CC(=O)NCCCN4CCCC4=O)c(C)c32)c1C	12	-2	19	-2	1	.	.
COc1ccc(C)cc1NC(=O)CCC(=O)Nc1ccc2nc(N3CCN(C)CC3)cc(C)c2c1	.	.	.	-5	.	.	.
COC(CNC(=O)c1ccc2nc3ccccc3c(=O)n2c1)OC	18	1	61*	-9	-2	+	+
Cc1cccc(CNC(=O)c2ccc3c(c2)N(C)CCS3)c1	7	-1	56*	-3	1	34*	38*
Cc1cc(=O)oc2cc(OCC(=O)N3CCC(O)CC3)c(Cl)cc12	10	0	14	-2	3	.	.
CCCOc1ccc(/C=C2\SC(N)=NC2=O)cc1OC	15	-4	-1	-2	-1	.	.
SMILES	GDH-TPI counter-1	FadD28 FP inh	Mtb FBA inh	3CLpro inhibitor	BioA inh	Mtb FBA confirm	GDH-TPI counter-2
Cn1cncc1C#Cc1ccc2cc(CCO)oc(=O)c2c1	17	-5	34*	.	0	+	+
CCCNC(=O)[C@@H]1[C@@H](CO)[C@@H]2Cn3c(cccc3=O)[C@H]1N2S(=O)(=O)c1ccccc1F	.	.	.	.	-1	.	.
COCCNC(=O)c1c(N)n(CCC2=CCCCC2)c2nc3ccccc3nc12	13	-4	54*	6	-5	77*	56*
COCC(=O)N(C[C@@H]1N[C@@H](CO)[C@H]1c1ccc(C2=CCCC2)cc1)C(C)C	.	.	.	.	-2	.	.
CS(=O)(=O)Nc1ccccc1C(=O)O	9	0	28*	2	-1	117*	104*
CN(Cc1ccccc1)C(=O)COC(=O)c1ccc(Cl)cc1N	0	-3	50*	4	.	101*	90*
Cc1ccc(C)c(OCC(=O)Nc2nc3ccc([N+](=O)[O-])cc3s2)c1C	20	1	53*	3	-3	1	-1
CNc1cc(-c2cc(OC)ccc2OC)ncn1	3	-1	84*	.	1	2	-1
COc1cc(/C=N/NC(=O)Cc2nnc(N)s2)cc(OC)c1OC	6	-3	6	5	.	.	.
Cc1noc(C)c1S(=O)(=O)Nc1cccc2c1O[C@H](CN(C)Cc1ccncc1)[C@H](C)CN([C@H](C)CO)C2=O	.	.	.	.	-1	.	.
O=C(NCCc1ccc(Cl)cc1)c1cnc2n(c1=O)CCS2	2	-4	-1	.	0	.	.
C[C@@H]1CN([C@H](C)CO)C(=O)c2cc(-c3cncnc3)cnc2O[C@@H]1CN(C)C(=O)c1ccccc1F	.	.	.	.	-4	.	.
Cn1cnc(CCNC(=O)C[C@H]2CC[C@@H]3[C@H](COC[C@H](O)CN3C(=O)Nc3ccc(C(F)(F)F)cc3)O2)c1	.	.	.	.	-1	.	.
CO[C@@H](C(=O)N(C)C[C@H]1OCc2ccccc2-c2c(n(C)c3ccccc23)C(=O)N([C@@H](C)CO)C[C@@H]1C)c1ccccc1	.	.	.	.	1	.	.
Cc1csc2ncc(C(=O)NCCc3ccccc3)c(=O)n12	29	-3	52*	1	1	122*	104*
CC(C)=CCC/C(C)=C/CC/C(C)=C/COc1ccc2ccc(=O)oc2c1	2	-3	30*	.	1	-7	-8
Cc1ccnc(NC(=O)CCC(=O)N(CC(=O)NC2CCCCC2)Cc2ccccc2)c1	4	-2	5	1	.	.	.
COc1ccc(NC(=O)Nc2ccc3c(c2)CC(=O)N([C@H](C)CO)C[C@H](C)[C@H](CN(C)C(=O)Nc2ccc(F)cc2)O3)cc1	.	.	.	.	-2	.	.
O=C(COc1nnc2ccccn12)N1CCN(S(=O)(=O)c2ccccc2)CC1	2	-3	35*	0	-1	-5	-3
Cc1ccc(C(O)c2ncc(-c3cccc4ccccc34)[nH]2)c(C)c1 (configuration not stated)	-3	-5	39*	.	0	+	+
Cc1cc(C(=O)NCCN2CCOCC2)c2ccccc2n1	15	1	4	.	1	.	.
Oc1cccc(/C=N/NC(=S)Nc2cccnc2)c1O	19	1	-2	-2	.	.	.
